From the supplement of paper PMC10849652
The full data set covers some 8,800 targets. This sample favours those with a hit. About 0.5% of all pairs of compound and target were hits. Unmarked numbers belong to inactive results.

Compound: CN1CCC(CNc2ccc3ncc(-c4cccc(OC(F)(F)F)c4)n3n2)CC1
Assay: log2 fold change, soluble protein after heating vs DMSO (PISA); higher = thermal stabilisation; K562 lysate, 10 uM; active = over 0.2 and 3.5 SD of the protein, either way, in both replicates (recomputed)
Summary of the method: (§1)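 Soluble protein was defined as the supernatant remaining after 21,000xg for 90 min, following pooling of heated aliquots and adjustment to 0.5% NP-40 at 4°C. Before that, crude K562 extract at 1 mg/mL protein in PBS pH 7.4 with 1 mM MgCl2 was treated with 10 μM compound for 30 min and heated for 3 min across 48°C-58°C. Quantification used TMTpro 16plex LC-MS/MS with channel sums equalised, and values are log-two fold changes in thermal stability relative to solvent controls from duplicates.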

Chain of UniProt O75143 (O75143 whole entry, looked up): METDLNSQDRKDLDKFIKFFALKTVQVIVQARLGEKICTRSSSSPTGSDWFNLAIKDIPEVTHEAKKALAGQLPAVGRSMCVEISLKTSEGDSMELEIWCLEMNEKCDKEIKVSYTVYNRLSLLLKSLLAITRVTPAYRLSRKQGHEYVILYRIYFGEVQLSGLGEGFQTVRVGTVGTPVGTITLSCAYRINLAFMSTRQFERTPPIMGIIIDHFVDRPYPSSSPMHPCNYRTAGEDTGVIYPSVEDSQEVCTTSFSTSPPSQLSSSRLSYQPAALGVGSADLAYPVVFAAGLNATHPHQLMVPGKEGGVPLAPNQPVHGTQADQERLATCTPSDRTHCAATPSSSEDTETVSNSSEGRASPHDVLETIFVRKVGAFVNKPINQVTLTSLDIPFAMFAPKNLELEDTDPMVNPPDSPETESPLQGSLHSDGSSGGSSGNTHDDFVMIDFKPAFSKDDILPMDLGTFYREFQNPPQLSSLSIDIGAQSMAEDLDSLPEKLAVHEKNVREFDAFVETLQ
Chain of UniProt Q9BV29 (Q9BV29 whole entry, looked up): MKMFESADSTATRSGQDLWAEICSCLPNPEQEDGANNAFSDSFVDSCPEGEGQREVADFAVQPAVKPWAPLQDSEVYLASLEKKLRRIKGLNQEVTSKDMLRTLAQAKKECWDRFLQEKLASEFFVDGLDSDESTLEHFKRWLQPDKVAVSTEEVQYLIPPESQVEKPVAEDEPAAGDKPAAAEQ
Chain of UniProt P14635 (P14635 whole entry, looked up): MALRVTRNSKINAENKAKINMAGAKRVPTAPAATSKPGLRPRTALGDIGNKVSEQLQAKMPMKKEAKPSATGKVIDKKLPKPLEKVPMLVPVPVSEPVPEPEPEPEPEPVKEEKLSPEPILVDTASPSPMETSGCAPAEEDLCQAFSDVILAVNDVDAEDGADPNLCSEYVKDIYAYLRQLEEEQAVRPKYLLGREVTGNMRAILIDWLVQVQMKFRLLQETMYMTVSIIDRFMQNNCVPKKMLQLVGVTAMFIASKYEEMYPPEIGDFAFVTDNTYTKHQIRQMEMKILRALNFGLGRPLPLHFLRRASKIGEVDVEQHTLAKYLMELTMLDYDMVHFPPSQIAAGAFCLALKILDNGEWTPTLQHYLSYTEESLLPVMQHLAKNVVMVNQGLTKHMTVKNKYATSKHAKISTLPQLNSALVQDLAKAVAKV
Chain of UniProt Q15834 (Q15834 whole entry, looked up): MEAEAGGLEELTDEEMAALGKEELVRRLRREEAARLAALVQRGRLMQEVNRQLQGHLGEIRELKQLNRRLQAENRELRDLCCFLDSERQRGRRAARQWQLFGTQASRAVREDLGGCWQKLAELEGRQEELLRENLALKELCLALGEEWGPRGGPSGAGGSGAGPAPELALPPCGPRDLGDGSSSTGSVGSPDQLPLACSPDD
Chain of UniProt Q6P4E1 (Q6P4E1 whole entry, looked up): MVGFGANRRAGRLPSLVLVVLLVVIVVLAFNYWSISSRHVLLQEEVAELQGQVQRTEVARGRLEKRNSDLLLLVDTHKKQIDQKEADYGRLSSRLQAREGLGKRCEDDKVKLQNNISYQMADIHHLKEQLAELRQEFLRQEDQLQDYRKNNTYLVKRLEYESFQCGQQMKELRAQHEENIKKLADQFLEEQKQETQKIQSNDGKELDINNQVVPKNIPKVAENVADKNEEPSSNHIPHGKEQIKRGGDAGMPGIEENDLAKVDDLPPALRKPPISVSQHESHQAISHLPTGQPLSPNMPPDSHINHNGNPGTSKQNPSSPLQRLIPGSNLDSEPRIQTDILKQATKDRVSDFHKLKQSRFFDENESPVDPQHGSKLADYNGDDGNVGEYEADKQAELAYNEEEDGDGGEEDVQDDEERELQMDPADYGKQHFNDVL
Chain of UniProt Q9UEE9 (Q9UEE9 whole entry, looked up): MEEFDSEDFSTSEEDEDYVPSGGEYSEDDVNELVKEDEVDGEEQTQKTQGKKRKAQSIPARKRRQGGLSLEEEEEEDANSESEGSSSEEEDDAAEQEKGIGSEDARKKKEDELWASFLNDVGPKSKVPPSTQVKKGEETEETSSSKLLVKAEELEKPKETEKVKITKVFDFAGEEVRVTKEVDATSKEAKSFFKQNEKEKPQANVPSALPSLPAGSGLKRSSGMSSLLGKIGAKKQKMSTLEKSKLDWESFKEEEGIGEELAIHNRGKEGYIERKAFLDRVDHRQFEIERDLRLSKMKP
Chain of UniProt Q8TAP6 (Q8TAP6 whole entry, looked up): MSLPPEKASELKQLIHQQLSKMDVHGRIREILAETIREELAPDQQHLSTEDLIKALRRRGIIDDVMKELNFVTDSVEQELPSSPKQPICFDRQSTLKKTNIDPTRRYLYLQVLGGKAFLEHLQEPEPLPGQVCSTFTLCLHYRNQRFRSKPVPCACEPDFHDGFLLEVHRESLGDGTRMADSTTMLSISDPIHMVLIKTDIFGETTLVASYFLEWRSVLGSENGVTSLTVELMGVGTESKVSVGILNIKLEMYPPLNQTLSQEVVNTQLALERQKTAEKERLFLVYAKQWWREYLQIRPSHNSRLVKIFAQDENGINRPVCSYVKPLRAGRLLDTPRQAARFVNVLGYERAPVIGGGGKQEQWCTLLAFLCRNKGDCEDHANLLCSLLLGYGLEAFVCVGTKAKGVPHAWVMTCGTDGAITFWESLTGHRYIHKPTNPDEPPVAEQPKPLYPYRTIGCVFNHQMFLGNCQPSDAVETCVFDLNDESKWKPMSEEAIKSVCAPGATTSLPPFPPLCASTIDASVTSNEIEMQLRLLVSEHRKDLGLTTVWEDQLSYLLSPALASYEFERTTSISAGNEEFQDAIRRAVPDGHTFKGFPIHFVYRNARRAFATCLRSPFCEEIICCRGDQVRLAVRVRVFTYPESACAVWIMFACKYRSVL
Chain of UniProt P24863 (P24863 whole entry, looked up): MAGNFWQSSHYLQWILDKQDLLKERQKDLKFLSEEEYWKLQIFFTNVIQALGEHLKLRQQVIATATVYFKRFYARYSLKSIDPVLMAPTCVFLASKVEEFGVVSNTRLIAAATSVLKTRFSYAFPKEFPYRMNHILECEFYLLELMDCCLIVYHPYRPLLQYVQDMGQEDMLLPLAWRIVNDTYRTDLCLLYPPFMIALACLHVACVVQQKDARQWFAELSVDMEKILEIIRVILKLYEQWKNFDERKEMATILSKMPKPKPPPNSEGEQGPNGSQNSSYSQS
Chain of UniProt P11274 (P11274 whole entry, looked up): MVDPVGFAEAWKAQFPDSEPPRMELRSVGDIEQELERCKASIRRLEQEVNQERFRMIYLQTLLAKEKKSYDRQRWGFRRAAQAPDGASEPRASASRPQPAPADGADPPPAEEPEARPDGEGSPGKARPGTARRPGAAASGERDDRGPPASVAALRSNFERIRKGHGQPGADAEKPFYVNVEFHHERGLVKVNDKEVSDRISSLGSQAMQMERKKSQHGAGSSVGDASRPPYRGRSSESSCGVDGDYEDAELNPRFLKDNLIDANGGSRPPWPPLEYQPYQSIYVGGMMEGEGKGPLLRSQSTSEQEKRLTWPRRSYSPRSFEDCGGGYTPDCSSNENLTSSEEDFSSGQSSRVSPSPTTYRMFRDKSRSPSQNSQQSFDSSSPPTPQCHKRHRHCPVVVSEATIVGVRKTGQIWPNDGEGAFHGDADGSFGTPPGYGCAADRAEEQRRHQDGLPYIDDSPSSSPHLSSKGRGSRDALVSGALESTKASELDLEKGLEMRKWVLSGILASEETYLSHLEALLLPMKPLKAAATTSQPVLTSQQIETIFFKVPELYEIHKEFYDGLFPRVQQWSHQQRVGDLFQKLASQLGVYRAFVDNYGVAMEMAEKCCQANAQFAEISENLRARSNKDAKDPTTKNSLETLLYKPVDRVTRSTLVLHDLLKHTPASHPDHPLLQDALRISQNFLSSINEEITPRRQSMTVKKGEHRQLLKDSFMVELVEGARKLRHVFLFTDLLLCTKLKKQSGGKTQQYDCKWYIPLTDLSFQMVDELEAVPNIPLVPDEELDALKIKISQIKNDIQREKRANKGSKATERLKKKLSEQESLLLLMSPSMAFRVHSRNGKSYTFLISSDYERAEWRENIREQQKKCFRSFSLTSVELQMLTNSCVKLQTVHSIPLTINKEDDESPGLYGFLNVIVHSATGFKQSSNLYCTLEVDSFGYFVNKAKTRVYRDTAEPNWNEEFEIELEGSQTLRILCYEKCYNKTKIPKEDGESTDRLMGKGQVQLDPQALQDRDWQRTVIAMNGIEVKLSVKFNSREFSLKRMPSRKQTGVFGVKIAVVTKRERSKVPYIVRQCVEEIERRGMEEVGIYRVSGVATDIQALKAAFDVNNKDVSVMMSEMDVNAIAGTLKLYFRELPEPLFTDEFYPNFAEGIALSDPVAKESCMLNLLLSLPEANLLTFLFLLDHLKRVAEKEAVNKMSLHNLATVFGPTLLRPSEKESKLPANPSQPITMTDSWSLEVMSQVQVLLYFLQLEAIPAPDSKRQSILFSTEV
Chain of UniProt P49918 (P49918 whole entry, looked up): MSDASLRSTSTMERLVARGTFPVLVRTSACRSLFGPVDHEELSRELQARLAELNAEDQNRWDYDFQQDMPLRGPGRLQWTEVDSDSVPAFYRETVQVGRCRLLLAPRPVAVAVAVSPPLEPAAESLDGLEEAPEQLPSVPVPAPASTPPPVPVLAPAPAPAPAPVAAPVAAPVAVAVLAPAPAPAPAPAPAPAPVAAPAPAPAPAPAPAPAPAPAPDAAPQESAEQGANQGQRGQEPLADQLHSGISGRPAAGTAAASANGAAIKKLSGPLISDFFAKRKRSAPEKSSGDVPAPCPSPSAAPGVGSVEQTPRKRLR
Chain of UniProt Q9Y2V2 (Q9Y2V2 whole entry, looked up): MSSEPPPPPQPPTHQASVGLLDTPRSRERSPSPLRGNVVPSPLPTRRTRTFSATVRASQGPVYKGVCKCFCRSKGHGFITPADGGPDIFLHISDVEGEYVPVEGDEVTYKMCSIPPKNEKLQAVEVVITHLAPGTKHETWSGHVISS
Chain of UniProt Q9UL45 (Q9UL45 whole entry, looked up): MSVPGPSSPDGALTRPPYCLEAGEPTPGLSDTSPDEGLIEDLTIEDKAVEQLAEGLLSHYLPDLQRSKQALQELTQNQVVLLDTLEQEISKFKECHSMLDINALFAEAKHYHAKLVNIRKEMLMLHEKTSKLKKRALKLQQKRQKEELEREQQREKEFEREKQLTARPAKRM

Target	log2 fold change
CENPQ (UniProt Q7L2Z9)	0.095
CD63 (UniProt P08962)	0.175
CARS isoform 3 (UniProt P49589)	-0.029
CCNC (UniProt P24863)	0.135
CBFA2T3 (UniProt O75081)	-0.018
BUB1B isoform 3 (UniProt O60566)	-0.05
CES2 isoform 4 (UniProt O00748)	0.034
CDC123 (UniProt O75794)	-0.021
CCDC85B (UniProt Q15834)	-0.01
CARD9 (UniProt Q9H257)	0.013
CANX isoform 2 (UniProt P27824)	0.034
CDKN2AIP (UniProt Q9NXV6)	0.03
AURKA (UniProt O14965)	0.096
CDC42BPA isoform 6 (UniProt Q5VT25)	-0.118
ATG13 isoform 2 (UniProt O75143)	0.077
CARHSP1 (UniProt Q9Y2V2)	0.044
CCAR2 (UniProt Q8N163)	0.032
ATP6V0A2 (UniProt Q9Y487)	0.14
CCPG1 isoform 5 (UniProt Q9ULG6)	0.04
CCNB1 (UniProt P14635)	-0.012

Target	log2 fold change
CCNH (UniProt P51946)	-0.062
BCAR1 isoform 6 (UniProt P56945)	-0.012
CDAN1 (UniProt Q8IWY9)	-0.012
CDK13 (UniProt Q14004)	0.04
CFDP1 (UniProt Q9UEE9)	0.105
ATP11A (UniProt P98196)	0.024
BCKDK (UniProt O14874)	0.059
BLOC1S6 (UniProt Q9UL45)	0.009
CBX1 (UniProt P83916)	-0.111
CDC7 (UniProt O00311)	-0.073
C19orf54 (UniProt Q5BKX5)	0.003
C8orf37 (UniProt Q96NL8)	0.166
CDK2 (UniProt P24941)	0.167
CEP76 (UniProt Q8TAP6)	0.053
CDK11B (UniProt P21127)	-0.048
CASC4 (UniProt Q6P4E1)	-0.008
CCDC32 isoform 2 (UniProt Q9BV29)	0.065
BCR (UniProt P11274)	-0.029
ATP13A1 (UniProt Q9HD20)	-0.343 (active)
CDKN1C (UniProt P49918)	0.03

Compound: CN1CCN(CCOc2cc(OC3CCOCC3)c3c(Nc4c(Cl)ccc5c4OCO5)ncnc3c2)CC1 [saracatinib]
Assay: as above
Summary of the method: as §1

Target	log2 fold change
CENPQ (UniProt Q7L2Z9)	0.033
CD63 (UniProt P08962)	0.073
CARS isoform 3 (UniProt P49589)	0.005
CCNC (UniProt P24863)	-0.001
CBFA2T3 (UniProt O75081)	0.021
BUB1B isoform 3 (UniProt O60566)	-0.006
CES2 isoform 4 (UniProt O00748)	-0.001
CDC123 (UniProt O75794)	0.012
CCDC85B (UniProt Q15834)	0.163
CARD9 (UniProt Q9H257)	0.014
CANX isoform 2 (UniProt P27824)	0.001
CDKN2AIP (UniProt Q9NXV6)	-0.004
AURKA (UniProt O14965)	0.008
CDC42BPA isoform 6 (UniProt Q5VT25)	-0.021
ATG13 isoform 2 (UniProt O75143)	0.005
CARHSP1 (UniProt Q9Y2V2)	0
CCAR2 (UniProt Q8N163)	-0.002
ATP6V0A2 (UniProt Q9Y487)	-0.007
CCPG1 isoform 5 (UniProt Q9ULG6)	0.049
CCNB1 (UniProt P14635)	0.002

Target	log2 fold change
CCNH (UniProt P51946)	-0.036
BCAR1 isoform 6 (UniProt P56945)	0.032
CDAN1 (UniProt Q8IWY9)	0.002
CDK13 (UniProt Q14004)	0.074
CFDP1 (UniProt Q9UEE9)	-0.007
ATP11A (UniProt P98196)	-0.01
BCKDK (UniProt O14874)	0.031
BLOC1S6 (UniProt Q9UL45)	-0.034
CBX1 (UniProt P83916)	-0.003
CDC7 (UniProt O00311)	0.004
C19orf54 (UniProt Q5BKX5)	-0.027
C8orf37 (UniProt Q96NL8)	-0.06
CDK2 (UniProt P24941)	-0.017
CEP76 (UniProt Q8TAP6)	0.047
CDK11B (UniProt P21127)	-0.024
CASC4 (UniProt Q6P4E1)	-0.003
CCDC32 isoform 2 (UniProt Q9BV29)	0.021
BCR (UniProt P11274)	0.024
ATP13A1 (UniProt Q9HD20)	0.012
CDKN1C (UniProt P49918)	-0.14
